Bioassay records deposited in PubChem by several laboratories.
Most compounds without a hit are left out; they make up all but 5.4% or so of the library.
ALR H2O2 inh – blocks human ALR sulfhydryl oxidase activity; P55789; purified ALR, DTT oxidation, H2O2 HRP-luminol luminescence; inhibition, % (test concentration not listed); 290,000 tested, 3.8% active;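 active = mean replicate inhibition above about 79%, with every replicate also reaching it, limit read from the data; inconclusive = only one of the two criteria met; inactive = mean below limit and not every replicate reaching it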
Target sequence (P55789 whole entry, looked up): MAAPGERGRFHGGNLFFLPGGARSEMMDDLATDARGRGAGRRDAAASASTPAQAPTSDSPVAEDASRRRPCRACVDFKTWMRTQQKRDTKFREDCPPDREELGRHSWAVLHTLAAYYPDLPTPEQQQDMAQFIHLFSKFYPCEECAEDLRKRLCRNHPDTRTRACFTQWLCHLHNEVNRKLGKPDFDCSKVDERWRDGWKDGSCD
PP5 inh – inhibitors of human protein phosphatase 5 (PP5); purified PP5c, OMFP substrate fluorescence; inhibition, % at 6.7 µM; 320,000 tested, 0.18% active; P53041; AID 1987;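 active = inhibition above the campaign's mean inhibition across all tested compounds plus 3 SD, cut at about 9.5% in these data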
CSC inhib – cancer stem cell inhibition; cancer stem cell-like cells viability, luminescence; inhibition, % at 7.5 µM; 300,000 tested, 1.1% active; in the data active = inhibition above about 75%; inconclusive = no clear call, values can overlap the other calls; tested in HMLE shEcad cells
Calb FLC – C. albicans growth modulation with fluconazole; growth inhibition, % (test concentration not listed); C. albicans CaCi-2 (fluconazole-resistant clinical isolate) + fluconazole, Alamar Blue growth, 48 h; 300,000 tested, 0.57% active; AID 1979;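 active = growth inhibition above about 58% in most replicates, limit read from the data, passing the limit was not always enough; inconclusive = exactly half the replicates above a set limit; inactive = most replicates below a set limit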;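 also: all wells also contain fluconazole at 8 µg/ml as a sub-toxic cotreatment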
PP1 counter – PP1-alpha (human) inhibition in PP5 counter-screen | purified PP1alpha, OMFP fluorescence | inhibition, % at 6.7 µM | 320,000 tested, 0.9% active;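 active = inhibition above the mean inhibition of all tested compounds plus 3 SD, computed separately for each screening campaign, cut at about 15% in these data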
Target sequence (P62136 whole entry, looked up): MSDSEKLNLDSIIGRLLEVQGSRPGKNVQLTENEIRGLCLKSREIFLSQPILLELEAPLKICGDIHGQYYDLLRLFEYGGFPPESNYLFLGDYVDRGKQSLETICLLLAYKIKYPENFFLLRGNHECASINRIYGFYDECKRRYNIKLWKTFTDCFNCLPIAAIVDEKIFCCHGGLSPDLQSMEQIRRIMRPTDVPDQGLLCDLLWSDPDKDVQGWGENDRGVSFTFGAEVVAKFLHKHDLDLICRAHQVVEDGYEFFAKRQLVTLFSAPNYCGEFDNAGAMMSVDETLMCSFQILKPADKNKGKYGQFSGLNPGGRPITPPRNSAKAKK
A number is an active result.

Screening CCOC(=O)N1CCN(C(=O)CS(=O)Cc2nc(-c3ccc(C)cc3)oc2C)CC1 (centres undefined) returned PP5 inh inactive, CSC inhib inactive, Calb FLC inactive and PP1 counter inactive.
`Fc1cccc(-n2cc(-c3ccccc3)c3c(=S)nc[nH]c32)c1` gave ALR H2O2 inh inactive, PP5 inh inactive, CSC inhib inactive, Calb FLC 101.3 and PP1 counter inactive.
Screening Cn1nc(C(C)(C)C)cc1C(=O)Nc1nc2c(s1)C(=O)CC(C)(C)C2 returned ALR H2O2 inh inactive, PP5 inh inactive, Calb FLC inactive and PP1 counter inactive.
Screening CC(C)=CCOc1ccc2c(C)c(CC(=O)N3C[C@H]4C[C@@H](C3)c3cccc(=O)n3C4)c(=O)oc2c1C returned ALR H2O2 inh inactive, PP5 inh inactive, CSC inhib inactive, Calb FLC inactive and PP1 counter inactive.
Screening CN(CC(=O)Nc1ccccc1Cl)C(=O)COC(=O)CSc1ccc(F)cc1 returned ALR H2O2 inh inactive, PP5 inh inactive, CSC inhib inactive, Calb FLC inactive and PP1 counter inactive.
`O=C(Nc1ccncc1)c1cc(-c2cccc(Br)c2)nc2ccccc12` gave ALR H2O2 inh inactive, PP5 inh inactive, CSC inhib 106.1, Calb FLC inactive and PP1 counter inactive.
For CC(C)N(C)C(=O)c1ccc(OC2CCN(CCc3ccccc3)CC2)cc1 the results were PP5 inh inactive, CSC inhib inactive, Calb FLC inactive and PP1 counter inactive.
For S=C(NCCCN1CCOCC1)N1CCN(c2ccccc2)CC1 the results were ALR H2O2 inh 98, PP5 inh inactive, CSC inhib inactive, Calb FLC inactive and PP1 counter inactive.
Screening COC(=O)c1ccccc1NC(=S)NC(=O)c1ccccc1C returned ALR H2O2 inh 97, PP5 inh inactive, CSC inhib inactive, Calb FLC inconclusive and PP1 counter inactive.
COc1cccc(C(=O)NCCSc2c(C)[nH]c3ccccc23)c1OC was read as ALR H2O2 inh inactive, PP5 inh inactive, CSC inhib inactive, Calb FLC inactive and PP1 counter inactive.
Screening COc1ccc(C(NC(=O)C(C)C)c2ccc3cccnc3c2O)cc1 (centres undefined) returned ALR H2O2 inh inactive, PP5 inh inactive, CSC inhib 104, Calb FLC 86 and PP1 counter inactive.
CCOc1ccccc1NC(=O)Cn1c(=O)c2ccccc2n(CC)c1=O was read as ALR H2O2 inh inactive, PP5 inh inactive, CSC inhib inactive, Calb FLC inactive and PP1 counter inactive.
Screening c1ccc(Cn2cc(CN3CCCO3)c(-c3ccc4c(c3)OCO4)n2)cc1 returned ALR H2O2 inh inactive, PP5 inh inactive, CSC inhib inactive, Calb FLC inactive and PP1 counter inactive.
Screening Cc1ccc(-c2cnc(SCCNC(=O)c3ccco3)[nH]2)cc1 returned ALR H2O2 inh 93.6, PP5 inh inactive, CSC inhib inactive, Calb FLC inactive and PP1 counter inactive.
`COc1cccc(-c2nc(CS(=O)(=O)CC(=O)NC3CCC(C)CC3)c(C)o2)c1` (centres undefined) gave ALR H2O2 inh inactive, PP5 inh inactive, CSC inhib inactive, Calb FLC inactive and PP1 counter inactive.
COc1ccccc1N1CCN(CCN2C(=O)CC(=C3c4ccccc4-c4ccccc43)C2=O)CC1 was read as ALR H2O2 inh inactive, PP5 inh inactive, CSC inhib inactive, Calb FLC inactive and PP1 counter inactive.
For O=C(OCc1csc(-c2ccccc2)n1)c1cccs1 the results were ALR H2O2 inh inactive, PP5 inh inactive, Calb FLC inactive and PP1 counter inactive.
Cc1cccc(Oc2nc(-c3ccccn3)nc3ccccc23)c1 was read as ALR H2O2 inh inactive, PP5 inh inactive, CSC inhib inactive, Calb FLC inactive and PP1 counter inactive.
`Cc1ccc(-n2c(CCC(=O)O)ccc2-c2cccs2)cc1` gave ALR H2O2 inh 94, PP5 inh inactive, CSC inhib inactive, Calb FLC inconclusive and PP1 counter inactive.
For COc1ccc(NCc2ccc([N+](=O)[O-])s2)cc1 the results were ALR H2O2 inh 98.8, PP5 inh inactive, CSC inhib inactive, Calb FLC inactive and PP1 counter inactive.
`CCOC(=O)C1Nc2ccc(Br)cc2C2C=CCC12` (centres undefined) gave PP5 inh inactive, CSC inhib inactive, Calb FLC inactive and PP1 counter inactive.
`O=C(COC(=O)c1cnc(Cl)c(Cl)c1)NC1CCCCCC1` gave PP5 inh inactive and PP1 counter inactive.
Screening COc1cccc(C(=O)OCn2nnc3ccccc3c2=O)c1 returned ALR H2O2 inh inactive, PP5 inh inactive, CSC inhib inactive, Calb FLC inactive and PP1 counter inactive.
`Nc1c(S(=O)(=O)c2ccccc2)c2nc3ccccc3nc2n1/N=C/c1cccc(O)c1` gave ALR H2O2 inh inactive, PP5 inh inactive, CSC inhib 103.6, Calb FLC inactive and PP1 counter inactive.
`CCOC(=O)c1sc(NC(=O)CCN2CCCCCC2)c(C(=O)OCC)c1C` gave ALR H2O2 inh 97, PP5 inh inactive, CSC inhib inactive, Calb FLC inactive and PP1 counter inactive.
For COc1cc(OC)c(NC2=CC(=O)C(=O)c3ccccc32)cc1Cl the results were ALR H2O2 inh inactive, PP5 inh inactive, CSC inhib 102, Calb FLC inactive and PP1 counter inactive.
O=C(O)CCCn1nc(-c2ccccc2)c2ccccc21 was read as ALR H2O2 inh inactive, PP5 inh inactive, CSC inhib inactive, Calb FLC inactive and PP1 counter inactive.
CCOC(=O)C1CCN(Cc2cc(=O)oc3cc(C)c(Cl)cc23)CC1 was read as ALR H2O2 inh inactive, PP5 inh inactive, CSC inhib inactive, Calb FLC inactive and PP1 counter inactive.
Screening Nc1ccc(Oc2ccc3c(c2)OCO3)cc1 returned ALR H2O2 inh 98.9, PP5 inh inactive, CSC inhib inactive, Calb FLC inactive and PP1 counter inactive.
`CCOc1cc(CNCc2ccccn2)cc(Cl)c1OC` gave ALR H2O2 inh inactive, PP5 inh inactive, CSC inhib inactive, Calb FLC inactive and PP1 counter inactive.
Screening CC1CC(C)(C)NC(=S)N1CCCC(=O)N1CCN(c2ccc(F)cc2)CC1 (centres undefined) returned ALR H2O2 inh 82.9, PP5 inh inactive, CSC inhib inactive, Calb FLC inactive and PP1 counter inactive.
O=C(NC1CCCCC1)C1CCCN(S(=O)(=O)c2cnc[nH]2)C1 (centres undefined) was read as ALR H2O2 inh inactive, PP5 inh inactive, CSC inhib inactive, Calb FLC inactive and PP1 counter inactive.
CC1CN(C(=O)c2cc(S(=O)(=O)N3CCCC3)ccc2Cl)CC(C)O1 (centres undefined) was read as Calb FLC inactive.
Screening O=C(CCc1ccc(S(=O)(=O)N2CCOCC2)cc1)N/N=C/c1ccc(O)c(O)c1O returned ALR H2O2 inh 99, PP5 inh inactive, CSC inhib inactive, Calb FLC inactive and PP1 counter inactive.
For COc1ccc(NCc2cc(=O)[nH]c3ccccc23)cc1 the results were ALR H2O2 inh 99.0, CSC inhib inactive and Calb FLC inactive.
Cc1cc(C)n(/N=C/c2cccc([N+](=O)[O-])c2)c(=O)c1 was read as ALR H2O2 inh inactive, PP5 inh inactive, Calb FLC inactive and PP1 counter inactive.
